Results: PubChem BioAssay (EPA / NIEHS)
Records with an inconclusive call do not appear. The source made the active and inactive calls. The calls were made as follows, unless noted: active = hit-call score of the fitted dose curve at least 0.9, where 1 is the maximum; inconclusive = response in the unintended direction; inactive = score below 0.9.

Experiments:
[1] = ATG_TCF_b_cat_CIS: Attagene CIS-FACTORIAL HepG2 Assay for human T-Cell-Factor with beta-catenin (TCF/b-cat) (AID 2282965; active = hit-call score of the fitted dose curve at least 0.9, where 1 is the maximum; inactive = score below 0.9); details: HepG2 TCF/beta-catenin cis-reporter transcription, actives raise or lower the signal
In short: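 HepG2 cells transiently transfected with multiple cis-promoter-regulated reporter transcription units, so endogenous transcription factor activity is measured. Reporter mRNA read 24 hours after dosing by RT-PCR, fluorescent labelling and capillary electrophoresis; bidirectional fitting against DMSO.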

[2] = ATG_TAL_CIS: Attagene CIS-FACTORIAL HepG2 Assay for human TAL Basal Promoter (AID 2282966; active = hit-call score of the fitted dose curve at least 0.9, where 1 is the maximum; inactive = score below 0.9;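 also: background control endpoint measuring basal TAL promoter reporter mRNA not a specific factor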); details: HepG2 Attagene cis-factorial TAL promoter reporter; actives raise or lower the signal
In short: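 RT-PCR plus capillary electrophoresis quantifies reporter mRNA induction in transiently transfected HepG2 cells after 24 h chemical treatment. DMSO serves as negative control and baseline for bidirectional fitting.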

[3] = ATG_TGFb_CIS: Attagene CIS-FACTORIAL HepG2 Assay for human Transforming Growth Factor (TGF) (AID 2282967; active = hit-call score of the fitted dose curve at least 0.9, where 1 is the maximum; inactive = score below 0.9); details: HepG2 Attagene CIS TGFb reporter, mRNA transcription; actives raise or lower the signal
In short: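 HepG2 cells transiently transfected with cis-promoter-driven multiple reporter units measure endogenous TF activity; reporter mRNA quantified at 24 h by RT-PCR, FAM labeling, HpaI digestion and capillary electrophoresis. Bidirectional fit vs DMSO.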

[4] = biological target: Nuclear receptor subfamily 1 group I member 3 (Homo sapiens) (UniProt Q14994); assay: ATG_CAR_TRANS: Attagene TRANS-FACTORIAL HepG2 Assay for human Constitutive Androstane Receptor (CAR) (AID 2282969); details: HepG2 Attagene TRANS-FACTORIAL CAR reporter;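 also: activators raise reporter mRNA above DMSO so AC50 marks induction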
In short: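 HepG2 cells transiently transfected with multiplexed GAL4-UAS reporter units expressing chimeric NR-Gal4 proteins; compound exposure 24 h. Reporter mRNA measured by RT-PCR, 6-FAM labelling, HpaI digestion and capillary electrophoresis; gain-of-signal fitted against DMSO baseline.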

[5] = biological target: X-box-binding protein 1 (Homo sapiens) (UniProt P17861); assay: ATG_Xbp1_CIS: Attagene CIS-FACTORIAL HepG2 Assay for human X-box Binding Protein 1 (XBP1) (AID 2282972; active = hit-call score of the fitted dose curve at least 0.9, where 1 is the maximum; inactive = score below 0.9); details: HepG2 XBP1 cis-element reporter, Attagene multiplex; actives raise or lower the signal
In short: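 HepG2 cells transiently transfected with cis-regulated multiple reporter transcription units; endogenous transcription factor activity measured 24 hours after chemical dosing. Reporter mRNA quantified by RT-PCR, 6-FAM primer extension, HpaI digestion and capillary electrophoresis; bidirectional fitting versus DMSO.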

[6] = ATG_Hpa5_TRANS: Attagene TRANS-FACTORIAL HepG2 Assay for human GAL4-Hpa5 Hepatocyte Transcription Factor Basal Promoter (AID 2282975); details: HepG2 Attagene GAL4-Hpa5 transcription reporter;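 also: hits are increases in reporter mRNA over DMSO baseline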
In short: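 Basal-promoter GAL4 background control within the HepG2 trans-factorial panel of transiently transfected reporter units. Reporter mRNA is measured 24 h after dosing by RT-PCR and capillary electrophoresis, fitted for gain of signal versus DMSO.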

[7] = biological target: Estrogen-related receptor gamma (Homo sapiens) (UniProt P62508); assay: ATG_ERRg_TRANS: Attagene TRANS-FACTORIAL HepG2 Assay for human Estrogen-Related Receptor gamma (ERRg) (AID 2282977); details: HepG2 Attagene TRANS reporter, ERRg transactivation;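 also: hits increase reporter signal over DMSO so potencies reflect activators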
In short: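 Transient HepG2 transfectants, 24 h compound exposure, GAL4-UAS reporter mRNA by RT-PCR/6-FAM labelling/capillary electrophoresis; positive direction vs DMSO.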

[8] = biological target: Bile acid receptor (Homo sapiens) (UniProt Q96RI1); assay: ATG_FXR_TRANS: Attagene TRANS-FACTORIAL HepG2 Assay for Farnesoid X Receptor (FXR) (AID 2282979); details: HepG2 Attagene TRANS FXR-GAL4 reporter transcription;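 also: hits raise reporter mRNA above DMSO so AC50 marks FXR activation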
In short: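 Reporter transcripts from transfected HepG2 cells were measured 24 h after dosing, using RT-PCR with capillary electrophoresis of 6-FAM-labelled fragments. The read-out reflects activity of exogenous FXR-Gal4 chimera on GAL4-UAS units, with induction relative to DMSO.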

[9] = biological target: Oxysterols receptor LXR-alpha (Homo sapiens) (UniProt Q13133); assay: ATG_LXRa_TRANS: Attagene TRANS-FACTORIAL HepG2 Assay for human Liver X Receptor alpha (LXRa) (AID 2282980); details: HepG2 Attagene TRANS reporter, LXRa transactivation
In short: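 Chemical-induced reporter mRNA measured by RT-PCR with fluorescent labelling and capillary electrophoresis after 24 h dosing of transiently transfected HepG2 cells expressing exogenous NR-Gal4 chimeras; increases scored against DMSO baseline.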

[10] = biological target: Oxysterols receptor LXR-beta (Homo sapiens) (UniProt P55055); assay: ATG_LXRb_TRANS: Attagene TRANS-FACTORIAL HepG2 Assay for human Liver X Receptor beta (LXRb) (AID 2282981); details: HepG2 Attagene TRANS GAL4-LXRb reporter, mRNA
In short: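 HepG2 cells transiently transfected with multiple reporter transcription units carrying chimeric NR-Gal4 proteins acting on GAL4-UAS reporters; compound exposure 24 h. Reporter mRNA quantified by RT-PCR, 6-FAM labelling, HpaI digestion and capillary electrophoresis; gain of signal versus DMSO.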

[11] = ATG_M_06_TRANS: Attagene TRANS-FACTORIAL HepG2 Assay for M06 Transcription Factor (Internal Marker) (AID 2282983); details: HepG2 Attagene TRANS M06 internal marker reporter
In short: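 Cells: HepG2, transient multi-reporter transfection. Exposure: 24 h. Detection: RT-PCR, 6-FAM labelling, HpaI digestion (2 h, 37 °C), capillary electrophoresis. Baseline: DMSO.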

[12] = biological target: Steroid hormone receptor ERR1 (Homo sapiens) (UniProt P11474); assay: ATG_ERRa_TRANS: Attagene TRANS-FACTORIAL HepG2 Assay for human Estrogen-Related Receptor alpha (ERRa) (AID 2282971); details: HepG2 Attagene TRANS reporter, ERRa transactivation
In short: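 Reporter transcripts from ERRa-Gal4 chimera activity measured in transiently transfected human HepG2 cells 24 hours after dosing, using RT-PCR with 6-FAM primer extension, HpaI digestion and capillary electrophoresis; DMSO is baseline.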

[13] = ATG_M_19_TRANS: Attagene TRANS-FACTORIAL HepG2 Assay for M19 Transcription Factor (Internal Marker) (AID 2282974); details: HepG2 Attagene TRANS-FACTORIAL M19 internal marker reporter
In short: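 Background-control readout: after 24 h chemical exposure of transfected HepG2 carrying GAL4-driven reporter units, RNA was reverse-transcribed, amplified, fluorescently labeled and sized by capillary electrophoresis; gain-of-signal fit against DMSO.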

[14] = ATG_GAL4_TRANS: Attagene TRANS-FACTORIAL HepG2 Assay for GAL4 (Internal Marker) (AID 2282976); details: HepG2 Attagene TRANS GAL4 internal marker reporter
In short: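 In transfected human HepG2 liver cells dosed 24 h, GAL4 reporter mRNA serves as a baseline marker. Detection by RT-PCR with fluorescent capillary electrophoresis, activity fitted upward relative to DMSO.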

[15] = biological target: Glucocorticoid receptor (Homo sapiens) (UniProt P04150); assay: ATG_GR_TRANS: Attagene TRANS-FACTORIAL HepG2 Assay for human Glucocorticoid Receptor (GR) (AID 2282978); details: HepG2 Attagene TRANS GR reporter, mRNA transcription;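 also: activators score as hits since higher reporter transcript over DMSO is fitted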
In short: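 Readout is reporter transcript from a chimeric GR-Gal4 acting on GAL4-UAS in transfected human HepG2 liver cells after 24 h exposure, quantified by RT-PCR and capillary electrophoresis. Activation fitted upward against DMSO.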

[16] = biological target: Androgen receptor (Homo sapiens) (UniProt P10275); assay: ATG_AR_TRANS: Attagene TRANS-FACTORIAL HepG2 Assay for human Androgen Receptor (AR) (AID 2282973); details: HepG2 Attagene TRANS-FACTORIAL AR reporter transcription
In short: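 Transcriptional activity of an exogenous AR–Gal4 fusion read as GAL4-UAS reporter transcript levels in transfected human HepG2 cells after 24 h dosing. Detection via RT-PCR, 6-FAM labelling, HpaI digest and capillary electrophoresis; increase over DMSO baseline.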

[17] = ATG_M_32_TRANS: Attagene TRANS-FACTORIAL HepG2 Assay for M32 Transcription Factor (Internal Marker) (AID 2282984); details: HepG2 Attagene TRANS M32 internal marker reporter
In short: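 HepG2 cells transiently transfected with multiple GAL4-UAS reporter transcription units, dosed for 24 hours; reporter mRNA quantified by RT-PCR, 6-FAM primer extension, HpaI digestion and capillary electrophoresis. Gain-of-signal fitted versus DMSO baseline; internal background-control marker.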

[18] = ATG_VDRE_CIS: Attagene CIS-FACTORIAL HepG2 Assay for human Vitamin D Receptor Element (VDRE) (AID 2282968; active = hit-call score of the fitted dose curve at least 0.9, where 1 is the maximum; inactive = score below 0.9); details: HepG2 VDRE cis-reporter transcription, actives raise or lower the signal
In short: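 HepG2 cells transiently transfected with cis-element reporter units, dosed 24 h; reporter mRNA measured by RT-PCR, 6-FAM labeling, HpaI digestion and capillary electrophoresis. Activity fitted bidirectionally against DMSO baseline.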

[19] = biological target: Estrogen receptor (Homo sapiens) (UniProt P03372); assay: ATG_ERa_TRANS: Attagene TRANS-FACTORIAL HepG2 Assay for human Estrogen Receptor alpha (ERa) (AID 2282970); details: HepG2 Attagene TRANS ERa GAL4 reporter, mRNA
In short: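 Cells: HepG2, transiently transfected. Construct: GAL4-UAS reporter units regulated by exogenous NR-Gal4 chimeras. Time: 24 h. Detection: reporter mRNA by RT-PCR, capillary electrophoresis, fluorescence. Baseline: DMSO, upward fitting.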

Measured: AC50

Chain of Glucocorticoid receptor (Homo sapiens) (P04150 whole entry, looked up, the tested form may be a part): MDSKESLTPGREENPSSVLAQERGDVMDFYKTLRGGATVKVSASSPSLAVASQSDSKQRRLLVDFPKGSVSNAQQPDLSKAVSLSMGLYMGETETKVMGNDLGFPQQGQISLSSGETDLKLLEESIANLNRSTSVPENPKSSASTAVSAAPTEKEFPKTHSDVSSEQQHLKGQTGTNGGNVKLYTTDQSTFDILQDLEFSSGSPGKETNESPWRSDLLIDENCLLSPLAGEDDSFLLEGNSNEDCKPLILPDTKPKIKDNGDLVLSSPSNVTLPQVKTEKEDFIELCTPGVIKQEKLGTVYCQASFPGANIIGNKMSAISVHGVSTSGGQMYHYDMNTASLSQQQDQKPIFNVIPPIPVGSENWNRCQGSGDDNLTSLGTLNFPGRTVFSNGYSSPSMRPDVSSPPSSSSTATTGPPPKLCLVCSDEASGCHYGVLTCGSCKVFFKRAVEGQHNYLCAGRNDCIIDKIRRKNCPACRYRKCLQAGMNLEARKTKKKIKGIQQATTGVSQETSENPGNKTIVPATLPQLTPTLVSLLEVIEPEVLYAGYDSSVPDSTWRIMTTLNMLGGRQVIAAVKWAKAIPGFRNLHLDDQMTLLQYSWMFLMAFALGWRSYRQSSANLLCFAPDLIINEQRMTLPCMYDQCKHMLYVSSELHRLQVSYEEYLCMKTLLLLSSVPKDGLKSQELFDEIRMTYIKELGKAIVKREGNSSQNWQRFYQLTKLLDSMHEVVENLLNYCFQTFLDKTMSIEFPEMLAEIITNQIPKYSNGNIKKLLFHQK
Chain of X-box-binding protein 1 (Homo sapiens) (P17861 whole entry, looked up): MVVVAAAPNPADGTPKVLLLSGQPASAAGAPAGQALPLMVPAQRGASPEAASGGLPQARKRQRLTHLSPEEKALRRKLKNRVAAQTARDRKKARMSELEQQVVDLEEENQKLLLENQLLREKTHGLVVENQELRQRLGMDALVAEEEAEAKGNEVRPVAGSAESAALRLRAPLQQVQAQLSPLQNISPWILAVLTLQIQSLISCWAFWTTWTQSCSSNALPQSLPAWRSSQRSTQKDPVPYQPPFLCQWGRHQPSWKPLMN
Chain of Bile acid receptor (Homo sapiens) (Q96RI1 whole entry, looked up, the tested form may be a part): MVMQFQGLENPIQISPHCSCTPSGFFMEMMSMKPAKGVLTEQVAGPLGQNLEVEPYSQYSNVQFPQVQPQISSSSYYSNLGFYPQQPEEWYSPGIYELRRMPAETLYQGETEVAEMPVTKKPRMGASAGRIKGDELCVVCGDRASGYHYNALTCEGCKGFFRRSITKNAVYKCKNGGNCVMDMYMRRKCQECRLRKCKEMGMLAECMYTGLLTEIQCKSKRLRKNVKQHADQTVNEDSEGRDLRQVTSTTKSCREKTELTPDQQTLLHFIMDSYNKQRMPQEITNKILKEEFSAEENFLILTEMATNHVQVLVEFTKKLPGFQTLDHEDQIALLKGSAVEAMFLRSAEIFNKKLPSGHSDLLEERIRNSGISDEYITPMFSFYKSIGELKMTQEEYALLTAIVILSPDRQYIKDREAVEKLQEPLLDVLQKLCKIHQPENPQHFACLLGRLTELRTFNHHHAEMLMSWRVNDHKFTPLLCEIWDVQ
Chain of Androgen receptor (Homo sapiens) (P10275 whole entry, looked up, the tested form may be a part): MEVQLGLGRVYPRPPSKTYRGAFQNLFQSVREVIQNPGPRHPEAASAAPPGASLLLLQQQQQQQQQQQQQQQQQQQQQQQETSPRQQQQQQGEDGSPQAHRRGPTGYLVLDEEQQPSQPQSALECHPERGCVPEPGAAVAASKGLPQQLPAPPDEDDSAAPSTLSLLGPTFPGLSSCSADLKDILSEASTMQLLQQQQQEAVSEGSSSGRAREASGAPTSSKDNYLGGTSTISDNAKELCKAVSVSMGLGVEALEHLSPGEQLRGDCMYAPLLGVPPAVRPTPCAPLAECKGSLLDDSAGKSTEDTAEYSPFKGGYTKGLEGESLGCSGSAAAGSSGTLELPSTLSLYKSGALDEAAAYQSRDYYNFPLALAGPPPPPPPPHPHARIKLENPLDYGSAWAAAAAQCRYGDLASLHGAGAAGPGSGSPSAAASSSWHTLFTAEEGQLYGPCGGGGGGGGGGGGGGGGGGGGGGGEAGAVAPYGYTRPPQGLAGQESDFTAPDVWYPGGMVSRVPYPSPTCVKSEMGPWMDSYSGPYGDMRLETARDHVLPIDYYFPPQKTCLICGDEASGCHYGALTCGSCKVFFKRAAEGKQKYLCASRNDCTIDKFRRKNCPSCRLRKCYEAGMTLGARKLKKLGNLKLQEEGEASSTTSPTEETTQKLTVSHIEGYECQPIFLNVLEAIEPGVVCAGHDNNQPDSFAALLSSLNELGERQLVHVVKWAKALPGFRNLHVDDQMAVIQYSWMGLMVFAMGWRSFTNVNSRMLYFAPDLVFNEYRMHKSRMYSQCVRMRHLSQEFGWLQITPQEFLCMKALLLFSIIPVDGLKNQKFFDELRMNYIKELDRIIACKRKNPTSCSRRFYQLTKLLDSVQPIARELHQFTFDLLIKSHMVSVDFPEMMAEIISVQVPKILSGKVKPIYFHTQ
Chain of Oxysterols receptor LXR-alpha (Homo sapiens) (Q13133 whole entry, looked up, the tested form may be a part): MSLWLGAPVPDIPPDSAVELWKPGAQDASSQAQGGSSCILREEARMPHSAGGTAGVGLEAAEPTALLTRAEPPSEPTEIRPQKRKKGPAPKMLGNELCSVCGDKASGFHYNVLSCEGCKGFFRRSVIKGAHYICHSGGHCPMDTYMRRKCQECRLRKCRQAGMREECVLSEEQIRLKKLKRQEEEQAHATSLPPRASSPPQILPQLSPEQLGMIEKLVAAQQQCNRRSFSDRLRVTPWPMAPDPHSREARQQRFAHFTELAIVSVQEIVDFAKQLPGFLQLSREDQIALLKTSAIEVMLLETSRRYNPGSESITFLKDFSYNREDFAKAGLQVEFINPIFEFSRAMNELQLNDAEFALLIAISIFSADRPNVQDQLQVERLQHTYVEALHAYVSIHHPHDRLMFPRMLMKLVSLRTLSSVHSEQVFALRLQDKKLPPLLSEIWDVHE
Chain of Nuclear receptor subfamily 1 group I member 3 (Homo sapiens) (Q14994 whole entry, looked up, the tested form may be a part): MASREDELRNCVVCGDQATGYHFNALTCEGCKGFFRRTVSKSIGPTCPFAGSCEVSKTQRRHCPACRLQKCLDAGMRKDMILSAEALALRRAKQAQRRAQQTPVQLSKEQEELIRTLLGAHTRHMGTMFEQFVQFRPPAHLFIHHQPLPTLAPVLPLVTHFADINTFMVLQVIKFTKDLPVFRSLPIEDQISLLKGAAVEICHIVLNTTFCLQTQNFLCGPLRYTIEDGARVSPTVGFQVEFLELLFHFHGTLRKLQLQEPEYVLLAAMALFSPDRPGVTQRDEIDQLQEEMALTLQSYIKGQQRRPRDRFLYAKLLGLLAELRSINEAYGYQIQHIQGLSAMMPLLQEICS
Chain of Estrogen-related receptor gamma (Homo sapiens) (P62508 whole entry, looked up, the tested form may be a part): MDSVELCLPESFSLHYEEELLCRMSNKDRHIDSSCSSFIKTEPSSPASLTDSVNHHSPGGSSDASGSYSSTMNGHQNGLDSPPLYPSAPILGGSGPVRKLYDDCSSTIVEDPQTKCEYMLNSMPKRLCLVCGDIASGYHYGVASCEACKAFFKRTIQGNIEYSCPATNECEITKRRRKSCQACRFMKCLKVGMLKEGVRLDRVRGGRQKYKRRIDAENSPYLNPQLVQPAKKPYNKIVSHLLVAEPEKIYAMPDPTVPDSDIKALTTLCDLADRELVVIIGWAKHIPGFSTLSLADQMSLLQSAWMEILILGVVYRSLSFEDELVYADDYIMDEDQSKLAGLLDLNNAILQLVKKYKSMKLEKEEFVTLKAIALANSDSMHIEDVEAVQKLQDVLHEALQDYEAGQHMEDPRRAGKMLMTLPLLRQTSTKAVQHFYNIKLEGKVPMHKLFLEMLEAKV
Chain of Steroid hormone receptor ERR1 (Homo sapiens) (P11474 whole entry, looked up, the tested form may be a part): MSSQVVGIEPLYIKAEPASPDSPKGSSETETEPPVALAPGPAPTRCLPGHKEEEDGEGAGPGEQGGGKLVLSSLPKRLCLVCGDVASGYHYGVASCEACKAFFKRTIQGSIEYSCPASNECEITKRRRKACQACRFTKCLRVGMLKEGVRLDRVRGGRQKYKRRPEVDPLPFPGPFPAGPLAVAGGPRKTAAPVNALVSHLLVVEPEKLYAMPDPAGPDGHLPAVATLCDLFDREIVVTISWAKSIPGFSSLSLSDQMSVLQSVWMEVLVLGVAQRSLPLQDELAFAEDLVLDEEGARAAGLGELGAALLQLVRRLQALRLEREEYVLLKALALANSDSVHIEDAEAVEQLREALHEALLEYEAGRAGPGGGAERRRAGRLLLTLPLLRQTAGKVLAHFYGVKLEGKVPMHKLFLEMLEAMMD
Chain of Estrogen receptor (Homo sapiens) (P03372 whole entry, looked up, the tested form may be a part): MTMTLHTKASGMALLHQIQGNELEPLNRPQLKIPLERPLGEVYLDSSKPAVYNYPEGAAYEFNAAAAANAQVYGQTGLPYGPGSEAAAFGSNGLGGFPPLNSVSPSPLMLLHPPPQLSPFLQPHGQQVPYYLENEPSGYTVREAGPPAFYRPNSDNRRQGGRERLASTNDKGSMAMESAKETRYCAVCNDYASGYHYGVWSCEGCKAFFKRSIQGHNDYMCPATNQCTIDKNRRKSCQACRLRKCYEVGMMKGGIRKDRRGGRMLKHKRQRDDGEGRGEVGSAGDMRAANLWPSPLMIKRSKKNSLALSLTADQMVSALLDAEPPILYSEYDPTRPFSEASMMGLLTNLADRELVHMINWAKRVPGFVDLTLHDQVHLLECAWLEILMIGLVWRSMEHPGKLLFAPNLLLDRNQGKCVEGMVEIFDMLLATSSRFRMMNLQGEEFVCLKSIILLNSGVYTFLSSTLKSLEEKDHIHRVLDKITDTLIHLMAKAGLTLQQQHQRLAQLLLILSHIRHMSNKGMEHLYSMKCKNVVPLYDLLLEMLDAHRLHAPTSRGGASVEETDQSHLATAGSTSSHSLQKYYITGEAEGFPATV

C#CCOS(=O)OC1CCCCC1Oc1ccc(C(C)(C)C)cc1 (configuration not stated)
not listed: [12] | [13] | [14] | [15] | [16] | [17] | [18] | [19]
inactive: all other assays above

COc1cnc(OC)n2nc(NS(=O)(=O)c3c(OCC(F)F)cccc3C(F)(F)F)nc12
not listed: [6] | [7] | [8] | [10] | [16] | [17] | [18] | [19]
inactive: all other assays above

CO/C=C(/C(=O)OC)c1ccccc1Oc1cc(Oc2ccccc2C#N)ncn1
not listed: [8] | [10] | [18] | [19]
inactive: all other assays above

C=CCC1=C(C)[C@@H](OC(=O)[C@@H]2[C@@H](C=C(C)C)C2(C)C)CC1=O
inactive: [1] | [2] | [3] | [4] | [12] | [5] | [6] | [7] | [15] | [11]
active: [18] 6.05 µM

COc1nc(NC(C)C)nc(NC(C)C)n1
not listed: [4] | [10] | [14] | [16]
inactive: all other assays above

CNC(=O)ON=CC(C)(C)SC
not listed: [4] | [16] | [18] | [19]
inactive: all other assays above

C=CC1(C)OC(=O)N(c2cc(Cl)cc(Cl)c2)C1=O (configuration not stated)
not listed: [4] | [7] | [10] | [12] | [16] | [19]
inactive: all other assays above

CN(C)C(=S)SSC(=S)N(C)C
inactive: [1] | [2] | [3] | [18] | [5] | [16] | [13] | [9]

CCON=C(CC)C1=C(O)CC(c2c(C)cc(C)cc2C)CC1=O (configuration not stated)
inactive: [1] | [2] | [3] | [18] | [5] | [9] | [11] | [17]

CCOc1cc(Oc2ccc(C(F)(F)F)cc2Cl)ccc1[N+](=O)[O-]
inactive: [1] | [2] | [3] | [4] | [6] | [11]
active: [5] 13.1 µM

O=C(Nc1ccccc1)Nc1ccnc(Cl)c1
active: [18] 50 µM
not listed: [4] | [8] | [10] | [11] | [14] | [19]
inactive: all other assays above
